Among the test systems are SR leukemia; OVCAR-8 ovarian; OVCAR-5 ovarian; OVCAR-4 ovarian; SK-OV-3 ovarian; IGROV1 ovarian; OVCAR-3 ovarian; NCI/ADR-RES ovarian; HS 578T breast; RPMI-8226 leukemia.
What all share (assay): NCI-60 one-dose screen, 48 h (100 = growth as untreated, 0 = no growth, -100 = all killed)
Common to all, as to details: 10 µM unless noted

For 14 molecules, growth results are on record in PubChem BioAssay (NCI).

The panel holds about 83,000 compounds, 20% with a hit somewhere; the sample as a whole holds those more often.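 Single-dose data. Exposure time 48 hours. Values below 10 considered active.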 Values without a mark were called inactive. Calls of active or inactive are those of the source.

Take `c1ccc(Cn2nc3c(c2-c2ccccc2)-c2oncc2CC3)cc1`: the growth is 72.4% with SR leukemia; 86.8% with OVCAR-8 ovarian; 107% in the assay on OVCAR-5 ovarian; 87.5% in the assay with OVCAR-4 ovarian; 115% in the assay on SK-OV-3 ovarian; 110% in the assay with IGROV1 ovarian. The growth was 106% in the assay with OVCAR-3 ovarian and 84.1% in the assay with NCI/ADR-RES ovarian.
Regarding `CC(C)(C)OC(=O)N1CCN(c2ccc(N)cc2)C(=O)C1`, the growth is 81.2% in the assay on SR leukemia; 107% with OVCAR-8 ovarian; 112% in the assay on OVCAR-5 ovarian; 108% in the assay on OVCAR-4 ovarian; 109% in the assay with SK-OV-3 ovarian; 112% in the assay with IGROV1 ovarian. The growth in the assay on OVCAR-3 ovarian was 117%; with HS 578T breast, 105%; in the assay on NCI/ADR-RES ovarian, 102%.
In the case of `COc1ccc(Cn2nc(-c3cc(OC)c(OC)c(OC)c3)c3c2CCc2cnoc2-3)cc1OC`, the growth in the assay with SR leukemia is 1.81% (active); in the assay with OVCAR-8 ovarian, 79%; in the assay with OVCAR-5 ovarian, 89.9%; in the assay with OVCAR-4 ovarian, 70.7%; in the assay on SK-OV-3 ovarian it was 47%; in the assay with IGROV1 ovarian, 63.4%. The growth in the assay with OVCAR-3 ovarian is 39.7%; in the assay on HS 578T breast, 72.5%; with NCI/ADR-RES ovarian, 26.1%.
In the case of `Cc1c(C(=O)NO)sc2ncnc(Nc3ccc(NC(=S)Nc4ccccc4)cc3)c12`, the growth is 110% with SR leukemia; 103% in the assay with OVCAR-8 ovarian; 103% with OVCAR-5 ovarian; 105% in the assay with OVCAR-4 ovarian; 121% with SK-OV-3 ovarian; 112% in the assay with IGROV1 ovarian. Besides, the growth is 111% with OVCAR-3 ovarian and 99.6% in the assay on NCI/ADR-RES ovarian.
For `COc1ccc(-c2c(-c3ccccc3)noc2N)cc1OC`, the growth is 76.6% in the assay on SR leukemia; 100% in the assay with OVCAR-8 ovarian; 117% with OVCAR-5 ovarian; 113% with OVCAR-4 ovarian; 107% with SK-OV-3 ovarian; 113% in the assay on IGROV1 ovarian. Also, the growth in the assay with OVCAR-3 ovarian was 117%; with HS 578T breast, 148%; in the assay with NCI/ADR-RES ovarian, 104%.
Consider `O=c1nc2n(nc1/C=C/c1ccco1)CC(c1ccc(Cl)cc1)=NN2`, for which the growth with SR leukemia was 45%; in the assay on OVCAR-8 ovarian it was 67.9%; in the assay with OVCAR-5 ovarian, 122%; in the assay on OVCAR-4 ovarian it was 95.3%; in the assay with SK-OV-3 ovarian, 93%; with IGROV1 ovarian, 8.48% (active). Besides, the growth in the assay with OVCAR-3 ovarian was 109%; in the assay on HS 578T breast, 116%; in the assay on NCI/ADR-RES ovarian, 100%.
Take `O=C(O)c1cn(C2CC2)c2cc(N3CCN(C(=O)C[n+]4cccc5ccccc54)CC3)c(F)cc2c1=O`: the growth with RPMI-8226 leukemia was 61.1%; with OVCAR-8 ovarian, 74.1%; in the assay on OVCAR-5 ovarian it was 100%; with OVCAR-4 ovarian, 54.5%; in the assay on SK-OV-3 ovarian, 106%; in the assay on IGROV1 ovarian, 92.7%. The growth in the assay with OVCAR-3 ovarian was 51.1%; with HS 578T breast, 84.9%; in the assay with NCI/ADR-RES ovarian, 93.8%.
In the case of `CCOC(=O)c1cnc2c(cnn2CC)c1NN=C(C)C`, the growth with SR leukemia is 65.9%; in the assay with OVCAR-8 ovarian, 98.9%; with OVCAR-5 ovarian, 80.3%; in the assay with OVCAR-4 ovarian, 96.2%; in the assay on SK-OV-3 ovarian it was 98.5%; with IGROV1 ovarian, 9.1% (active). Moreover, the growth in the assay on OVCAR-3 ovarian is 104%; in the assay on HS 578T breast, 94.5%.
In the case of `Cc1cc(C(=O)Nc2ncnc3nc[nH]c23)no1`, the growth in the assay on RPMI-8226 leukemia is 95%; in the assay with OVCAR-8 ovarian it was 102%; with OVCAR-5 ovarian, 116%; in the assay on OVCAR-4 ovarian it was 114%; in the assay with SK-OV-3 ovarian, 97.2%; with IGROV1 ovarian, 89.6%. In addition, the growth is 108% with OVCAR-3 ovarian, 95.5% with HS 578T breast and 106% in the assay with NCI/ADR-RES ovarian.
As for `COc1cc(/C=C2\C(=O)N(Cc3ccc(Cl)cc3)c3ccccc32)cc(OC)c1OC`, the growth was -5.2% (active) in the assay on SR leukemia; -31.7% (active) in the assay on RPMI-8226 leukemia; 65.9% in the assay with OVCAR-5 ovarian; 47.7% in the assay on OVCAR-4 ovarian; 79.3% with SK-OV-3 ovarian; 9.22% (active) in the assay with IGROV1 ovarian. The values for the growth in the assay with OVCAR-3 ovarian, in the assay on HS 578T breast and in the assay on NCI/ADR-RES ovarian were -49.6% (active), -14.3% (active) and 21.4%, respectively.
For the molecule `Cc1n[nH]c(C)c1-c1c(C)n[nH]c1C`, the growth in the assay with SR leukemia was -6.74% (active); with OVCAR-8 ovarian, 12.4%; with OVCAR-5 ovarian, 2.14% (active); in the assay on OVCAR-4 ovarian, -17.5% (active); in the assay with SK-OV-3 ovarian it was 46.8%; in the assay on IGROV1 ovarian it was 5.52% (active). Also, the figures for the growth with OVCAR-3 ovarian and with NCI/ADR-RES ovarian were -53.4% (active) and 9.39% (active), respectively.
In the case of `Nc1nnc2cc(Cl)ccc2n1`, the growth was 68.9% in the assay with RPMI-8226 leukemia; 105% in the assay on OVCAR-8 ovarian; 105% in the assay on OVCAR-5 ovarian; 111% in the assay on OVCAR-4 ovarian; 96.5% in the assay on SK-OV-3 ovarian; 96.3% in the assay with IGROV1 ovarian. In addition, the growth with OVCAR-3 ovarian was 145%; in the assay on HS 578T breast it was 86.4%; in the assay with NCI/ADR-RES ovarian, 96.3%.
Consider `COc1ccc(-c2cnc(N)nc2-c2ccc(OC)cc2O)cc1`, for which the growth in the assay with SR leukemia is 66.9%; with OVCAR-8 ovarian it was 89.5%; in the assay with OVCAR-5 ovarian, 102%; in the assay on OVCAR-4 ovarian, 86.5%; in the assay with SK-OV-3 ovarian, 103%; with IGROV1 ovarian, 83.8%. Moreover, the growth in the assay on OVCAR-3 ovarian was 108%; in the assay on HS 578T breast, 157%; in the assay with NCI/ADR-RES ovarian it was 85.7%.
As for `COc1ccc(Cn2nc3c(c2-c2cc(OC)c(OC)c(OC)c2)-c2oncc2CC3)cc1`, the growth in the assay with SR leukemia is 25.5%; in the assay on OVCAR-8 ovarian, 107%; in the assay on OVCAR-5 ovarian, 88%; in the assay with OVCAR-4 ovarian, 86.8%; with IGROV1 ovarian it was 81.8%; in the assay on OVCAR-3 ovarian, 98%. For the same molecule, the growth with HS 578T breast is 116%; in the assay on NCI/ADR-RES ovarian it was 65.9%.
